In PubChem BioAssay (NCATS) one finds Potency and activity (max response) data, which are given here for 29 molecules.

The structures appear in SMILES notation. “And” between values parts separate entries of the source, which are not always exact repeats. Equal values may be shown once. Inconclusive results are not listed. Unmarked numbers belong to inactive results. The source made the active and inactive calls. The call rests on the fitted dose curve; in most records, active means well fitted curve in the direction sought with a large enough effect; inconclusive means small, poorly fitted or top-dose-only effect, or another doubt; inactive means no such curve, though single readings can be large; an effect the other way counts as inactive or inconclusive.
Potency means the concentration at half of the fitted maximal effect.

The nature of the first assay: Quantitative highthroughput screen to assess conditional lethalithy of SEM cells grown in RPMI1640 with dialyzed fetal bovine serum (RPMI+ds) (AID 1963884). Further: nearly all actives have a fitted effect of over 35% in size.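 On viability: 100% = DMSO control wells and 0% = empty wells without cells.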 The following applies: SEM B-ALL cells, RPMI+dialyzed FBS, CellTiter-Glo viability, 48 h; series mostly up to 45.8 µM. A digest of the protocol: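 Each medium arm—HPLM with 10% dialyzed FBS, or RPMI1640 with 5 mM glucose and 10% untreated or dialyzed FBS—was screened against an 11-point, 3-fold compound titration for 48 h at 37 °C, with CellTiter-Glo luminescence as endpoint.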
For the molecule `N[C@@H](Cc1cc(I)c(Oc2cc(I)c(O)c(I)c2)c(I)c1)C(=O)O`, the Potency entry was “inactive”.

For `Cc1ccccc1-n1c(Cn2nc(-c3cccc(O)c3)c3c(N)ncnc32)nc2cccc(C)c2c1=O`, the Potency entry was “inactive”.

Consider `Cc1nc(-c2ccc(OCC(C)C)c(C#N)c2)sc1C(=O)O`, for which the Potency entry is “inactive”.

On to `C=CC(=O)N1CCc2ccc(-n3c(=O)ccc4cnc5ccc(-c6cnn(C)c6)cc5c43)cc21`, for which the Potency was 3.32 µM (active).

For the molecule `Cc1onc(-c2ccccc2Cl)c1C(=O)N[C@@H]1C(=O)N2[C@@H]1SC(C)(C)[C@@H]2C(=O)O`, the Potency result was “inactive”.

Regarding `O=C(O)c1cc(=O)c2c(OCC(O)COc3cccc4oc(C(=O)O)cc(=O)c34)cccc2o1`, the Potency result was “inactive”.

As for `Cc1cnc(Nc2ccc(CN3CCOCC3)cc2)nc1Nc1cccc(S(=O)(=O)NC(C)(C)C)c1`, the Potency was 0.166 µM (active).

For the molecule `Cc1cnc(C(=O)O)c[n+]1[O-]`, the Potency result is “inactive”.

With `N=c1ccn2c(n1)O[C@H]1[C@@H](O)[C@@H](CO)O[C@H]12`, the Potency is 0.0935 µM (active).

In the case of `C#Cc1cccc(Nc2ncnc3cc(OC)c(OCCCCCCC(=O)NO)cc23)c1`, the Potency is 0.209 µM (active).

As to `Cc1cc(CN2CCN(c3c(Br)cnc4nc(-c5ccc(N6CCN(C)CC6)cc5)[nH]c34)CC2)no1`, the Potency was 0.743 µM (active).

`Cc1noc(NS(=O)(=O)c2ccc(N)cc2)c1C`: the Potency result is “inactive”.

Turning to `CCOC(=O)c1ccc(C#Cc2ccc3c(c2)C(C)(C)CCS3)nc1`, the Potency entry was “inactive”.

The nature of a further assay: Cellular viability qHTS for adrenocortical cancer (ACC) cell line SW-13 (AID 1963989). Further: nearly all actives have a fitted effect of over 65% in size.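 On activity (max response): cells grown in serum-free medium with ITS supplement; on the % scale 0 is the no-effect control and ±100 the full control effect.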 The following applies: SW-13 ACC cells viability, CellTiter-Glo, 48 h; activity (max response): hits give low values. In short, it runs like this:
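SW-13 cells in ITS-supplemented serum-free DMEM were plated overnight, then exposed for 48 h at 37C to compound titrations (up to 46 uM final). Viability was read by CellTiter-Glo luminescence; four-parameter logistic fits gave IC50 and efficacy.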
On the technique in general: In qHTS, concentration-response curves come from the screen itself.
`N#Cc1c(N(CC(=O)O)CC(=O)O)sc(C(=O)O)c1CC(=O)O`: the activity (max response) was 0.42%.

With `CNC1CCC(N(Cc2cccc(-c3ccncc3)c2)C(=O)c2sc3ccccc3c2Cl)CC1` (stereo unspecified), the Potency was 10 µM (active).

Take `O=C1N(c2ccccc2)c2ccccc2C1(Cc1ccncc1)Cc1ccncc1`: the activity (max response) is -5.03% and 7.18%.

For `OC(Cn1cncn1)(Cn1cncn1)c1ccc(F)cc1F`, the activity (max response) was 1.07% and 11%.

Regarding `CCCCCCCCCCCCCC(=O)N[C@H](CO)[C@H](O)c1ccc([N+](=O)[O-])cc1`, the activity (max response) was 0.392%.

Consider `CN1CCN(CCCN2c3ccccc3Sc3ccc(C(F)(F)F)cc32)CC1`, for which the Potency is 20.6 µM (active) and 25.1 µM (active).

For `O=C(Nc1cccc(Cl)c1)Nc1ncc(CCNc2ncnc3ccsc23)s1`, the Potency is 28.2 µM (active).

Regarding `COc1ccc(C2CNC(=O)C2)cc1OC1CCCC1` (stereo unspecified), the activity (max response) is 1.73% and 4.14%.

Take `CC(C)c1cnn2c(NCc3ccccc3)cc(N[C@@H](CO)[C@H](O)CO)nc12`: the Potency is 0.891 µM (active).

Regarding `CCS(=O)(=O)c1cccc(-c2cc(C(=O)NC3CCN(C)CC3)c(C)c3[nH]c4ncc(C)cc4c23)c1`, the Potency was 1 µM (active).

Turning to `Cc1cc(Nc2ncc(Cl)c(Nc3ccccc3S(=O)(=O)C(C)C)n2)c(OC(C)C)cc1C1CCNCC1`, the Potency is 15.8 µM (active).

As for `CC(C)Oc1cc(Nc2nc(N[C@@H](C)c3ccc(F)cn3)ncc2Cl)[nH]n1`, the activity (max response) was -7.04%.

In the case of `N[C@@H](Cc1cc(I)c(Oc2cc(I)c(O)c(I)c2)c(I)c1)C(=O)O`, the activity (max response) is 3.69% and -6.52%.

As to `Cc1ccccc1-n1c(Cn2nc(-c3cccc(O)c3)c3c(N)ncnc32)nc2cccc(C)c2c1=O`, the activity (max response) is -11.8%.

For the molecule `Cc1nc(-c2ccc(OCC(C)C)c(C#N)c2)sc1C(=O)O`, the activity (max response) was 5.55% and 8.19%.

As to `C=CC(=O)N1CCc2ccc(-n3c(=O)ccc4cnc5ccc(-c6cnn(C)c6)cc5c43)cc21`, the Potency is 3.58 µM (active).

`Cc1cc(O)c2c(c1)C(=O)c1cccc(O)c1C2=O`: the activity (max response) was -6.49%.

Regarding `Cc1onc(-c2ccccc2Cl)c1C(=O)N[C@@H]1C(=O)N2[C@@H]1SC(C)(C)[C@@H]2C(=O)O`, the activity (max response) was 0.896%.

Take `Cc1cnc(Nc2ccc(OCCN3CCCC3)cc2)nc1Nc1cccc(S(=O)(=O)NC(C)(C)C)c1`: the Potency is 12.6 µM (active).

Regarding `O=C(O)c1cc(=O)c2c(OCC(O)COc3cccc4oc(C(=O)O)cc(=O)c34)cccc2o1`, the activity (max response) was 10.3% and -0.0262%.

In the case of `Nc1ccccc1NC(=O)c1ccc(CNC(=O)OCc2cccnc2)cc1`, the Potency is 11.2 µM (active).

Consider `c1ccc2c(Oc3nc(Nc4ccc(N5CCOCC5)cc4)c4ncn(C5CCCCC5)c4n3)cccc2c1`, for which the activity (max response) is -10%.

For the molecule `Cc1cnc(Nc2ccc(CN3CCOCC3)cc2)nc1Nc1cccc(S(=O)(=O)NC(C)(C)C)c1`, the Potency is 15.8 µM (active).

`Cc1cnc(C(=O)O)c[n+]1[O-]`: the activity (max response) was -15.7%.

For `C#Cc1cccc(Nc2ncnc3cc(OC)c(OCCCCCCC(=O)NO)cc23)c1`, the Potency was 1.78 µM (active).

With `Cc1cc(CN2CCN(c3c(Br)cnc4nc(-c5ccc(N6CCN(C)CC6)cc5)[nH]c34)CC2)no1`, the Potency was 31.6 µM (active).

With `Cc1noc(NS(=O)(=O)c2ccc(N)cc2)c1C`, the activity (max response) was -8.37%.

In the case of `CCOC(=O)c1ccc(C#Cc2ccc3c(c2)C(C)(C)CCS3)nc1`, the activity (max response) is -8.69%.
